Reference: PubChem BioAssay AID1626 (SRMLSC, 2009)
Out of some 220,000 compounds screened, about 2,000 (0.91%) were called active. Not shown: some 2% with an inconclusive outcome. No stated cut-off is given here; in the data, inconclusive means inhibition above about 80% without an active follow-up result; inactive means below that; test concentration not stated here. A selection follows. Measured potencies and affinities stand elsewhere.

Experiment: M. tuberculosis H37Rv growth inhibitors, H37Rv strain (AID 1626);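 further: bacteria incubated seven days before Alamar blue readout; 0% = bacteria only wells and 100% = bacteria with antibiotic wells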
Conditions: active compounds read high, concentration not given here

SMILES	inhibition
CCOC(=O)CN1CC23C=CC(O2)C(C(=O)Nc2ccc(F)c(C)c2)C3C1=O (stereo not drawn)	-11.9% (inactive)
CCCCNC(=O)COC(=O)c1ccc(C)c(NC(=O)c2ccco2)c1	-7% (inactive)
CCN1CCN(C(=O)C(=O)c2c(C)[nH]c3ccccc23)CC1	0.56% (inactive)
O=C(CSc1nnc(CCCN2C(=O)c3cccc4cccc(c34)C2=O)n1-c1ccccc1)N1CCN(CCO)CC1	-10.9% (inactive)
O=C1Nc2cc(Cl)cnc2N2CCCC12 (stereo not drawn)	2.46% (inactive)
CCN(CC)CCCNC(=O)Cn1nc([N+](=O)[O-])c(Cl)c1C	-1.51% (inactive)
Cc1cccc(N2CCN(C(=O)c3ccc(CNc4c(N5CCC(C)CC5)c(=O)c4=O)cc3)CC2)c1C	73.1% (inactive)
CC1CCN(c2c(NCc3ccc(C(=O)N4c5ccccc5CC4C)cc3)c(=O)c2=O)CC1 (stereo not drawn)	7.17% (inactive)
O=C(NCc1ccccc1)c1ccc(CNc2c(N3CCCC3)c(=O)c2=O)cc1	3.31% (inactive)
Cc1ccc(CNC(=O)c2ccc(CNc3c(N4CCCC4)c(=O)c3=O)cc2)cc1	8.62% (inactive)
CC1CCN(C(=O)c2ccc(CNc3c(N4CCCC4)c(=O)c3=O)cc2)CC1	78.3% (inactive)
CCOC(=O)C1CCCN(C(=O)c2ccc(CNc3c(N4CCC(C)CC4)c(=O)c3=O)cc2)C1 (stereo not drawn)	0.97% (inactive)
O=[N+]([O-])c1ccc(N2CCC(O)CC2)nc1	-4.33% (inactive)
O=c1oc2ccccc2c(NCCO)c1[N+](=O)[O-]	0.19% (inactive)
Cc1cc(C)cc(NC(=O)C2CCCC2)c1	-9.17% (inactive)
CCOC(=O)C1CCN(c2nc(-c3ccccc3)nc3c2oc2ccccc23)CC1	25.5% (inactive)
OCCN(CCO)c1nc(-c2ccccc2)nc2c1oc1ccccc12	0.94% (inactive)
O=C(O)C1CCN(c2nc(-c3ccccc3)nc3c2oc2ccccc23)CC1	2.63% (inactive)
NC(=O)C1CCN(c2nc(-c3ccccc3)nc3c2oc2ccccc23)CC1	0.65% (inactive)
COc1ccc(NC(=S)NCc2ccc(S(N)(=O)=O)cc2)c(OC)c1	6.58% (inactive)
O=C(NC1CCCC1)C(c1ccc(N2CCOCC2)cc1)N(Cc1ccccc1)C(=O)c1ccco1 (stereo not drawn)	-11.4% (inactive)
O=c1c(C(c2ccccc2)c2c(O)nc3n(c2=O)CCCS3)c(O)nc2n1CCCS2	7.37% (inactive)
Cc1cc(C)c(S(=O)(=O)N2CCC(C(=O)NCc3ccc(Cl)cc3Cl)CC2)c(C)c1	4.79% (inactive)
O=S(=O)(c1ccccc1Br)N1CCC(O)(c2cccnc2)CC1	-4.98% (inactive)

SMILES	inhibition
CCOc1ccccc1NC(=O)C1CCCN(S(=O)(=O)c2ccc(OC)c(C)c2)C1 (stereo not drawn)	-3.35% (inactive)
O=C(Nc1nnc(-c2ccccc2)o1)Nc1ccc(F)cc1F	7.77% (inactive)
O=C(Nc1ccccc1)Nc1nnc(-c2ccccc2)o1	6.54% (inactive)
O=C(Nc1ccccc1)c1nc2ccccc2s1	27.8% (inactive)
O=C(Nc1nnc(-c2cccnc2)o1)c1ccccc1Cl	4.74% (inactive)
NC(=O)c1oc2ccccc2c1NC(=O)c1nc2ccccc2s1	-3.12% (inactive)
O=C(Nc1ccc(F)cc1)Nc1nnc(-c2ccccc2)o1	-7.42% (inactive)
COc1ccc(CNC(=O)c2cnccn2)cc1	-0.78% (inactive)
COc1ccc(CCNC(=O)C2CCC(CNc3c(N4CCCC4)c(=O)c3=O)CC2)cc1OC (stereo not drawn)	-2.59% (inactive)
COC(=O)[C@@H]1CCCN1Cc1c(C(=O)N2CCOCC2)nc2c(C)cccn12	-6.22% (inactive)
O=C(COc1ncnc2sccc12)N1CCN(C(=O)c2ccco2)CC1	-7.61% (inactive)
CC1(C)CC(N=Cc2c(O)n(Cc3ccc4c(c3)OCO4)c(=O)c3ccccc23)CC(C)(C)N1	15% (inactive)
O=c1c2ccccc2c(C=NCCCN2CCOCC2)c(O)n1Cc1ccc2c(c1)OCO2	4.72% (inactive)
O=C(c1ccccc1-n1cccc1)N1N=C(C(F)F)CC1(O)C(F)F (stereo not drawn)	-5.84% (inactive)
Cc1ccc2occ(/C=N/NC(N)=S)c(=O)c2c1	-2.35% (inactive)
COc1cc(OC)cc(C(=O)/C=C2\Sc3ccccc3N2C)c1	-9.58% (inactive)
COc1ccc(C(=O)/C=C2\Sc3ccccc3N2C)cc1	-4.42% (inactive)
COc1ccc(CNC(=O)COC(=O)c2cncc(Br)c2)cc1	-4.32% (inactive)
Cc1nc2cc(O)ccc2n1C	-5.57% (inactive)
COc1cccc(NC(=O)c2cc(-c3cccnc3)nc3c(Cl)cccc23)c1	-0.99% (inactive)
COc1ccc(CNC(=O)c2cc(-c3ccncc3)nc3c(C)cc(C)cc23)cc1OC	6.31% (inactive)
Cc1ccc(-c2cc(C(=O)Nc3cc(C)on3)c3ccccc3n2)cc1	6.46% (inactive)
Cc1cc(NC(=O)c2cc(-c3cccnc3)nc3c(C)c(C)ccc23)no1	13.3% (inactive)
COc1ccc(N(C(C)C(=O)Nc2cccnc2)S(C)(=O)=O)cc1 (stereo not drawn)	-6.21% (inactive)

SMILES	inhibition
Cc1cc(C)c2nc(N3CCC(C(=O)N4CCN(C(=O)c5ccco5)CC4)CC3)sc2c1	-2.47% (inactive)
O=C(NCc1cccc(Cl)c1)c1cc(COc2ccc3ncccc3c2)on1	58.2% (inactive)
COc1ccc(-n2nnc3c(=O)n(Cc4cccc(C)c4)cnc32)cc1	-11.3% (inactive)
COc1ccccc1-c1nnc(SCC(=O)OC(C)C)o1	58.4% (inactive)
CC(C)OC(=O)CSc1nnc(-c2ccc(Cl)cc2Cl)n1N	-12.6% (inactive)
CCOC(=O)CSc1ncc(-c2ccccc2)cn1	15% (inactive)
CCOC(=O)C(C)Sc1ncc(OC)c(Sc2ccc(Cl)cc2)n1 (stereo not drawn)	7.19% (inactive)
CCCOC(=O)CSc1nnc(-c2ccccc2Cl)o1	42.3% (inactive)
CCOC(=O)CSc1nnc(-c2cccc(Cl)c2)n1CC	-1.18% (inactive)
CCOC(=O)C(C)Sc1ncc(-c2ccccc2)cn1 (stereo not drawn)	-6.07% (inactive)
CCSc1nnc(-c2ccc(Cl)cc2Cl)o1	4.11% (inactive)
O=C(CN1C(=O)c2cccc3cccc1c23)Nc1ccc(S(=O)(=O)Nc2nccs2)cc1	-0.34% (inactive)
COC(=O)c1ccc(/C=N/OCC(=O)NC2CCCC(C)C2C)cc1 (stereo not drawn)	10.8% (inactive)
O=C(CSc1nc(-c2ccccc2)cs1)NCc1ccco1	3.71% (inactive)
COc1ccc(CC(=O)NC(C)(C)CC(C)=O)cc1OC	6.3% (inactive)
CSc1ccc(-c2nnn(Cc3ccc(C)cc3)n2)cc1	-7.23% (inactive)
C=CCSc1nc(-c2ccc(OC)cc2)c(C#N)c(=O)n1CC=C	15.4% (inactive)
COc1ccc(/C=C/C(=O)NCC(=O)n2nc(C)cc2C)cc1	-7.73% (inactive)
COc1ccc2[nH]c(=O)c(CN(C)C(=O)C3CCCCC3)cc2c1	4.58% (inactive)
O=C1NC(=O)C2C1C(c1cccs1)NN2Cc1ccccc1 (stereo not drawn)	3.37% (inactive)
Cc1nn(CCC#N)c(NC(=O)c2ccc(Cl)cc2)c1P(=O)(Nc1ccc([N+](=O)[O-])cc1)N1CCOCC1 (stereo not drawn)	-25.7% (inactive)
COc1ccc(-c2c(=O)n(OCc3ccccc3[N+](=O)[O-])c3ccccc3[n+]2[O-])c(OC)c1	2.69% (inactive)
CCCNCc1cc(OC)c(OCc2ccccc2)cc1Br	6.93% (inactive)
Cc1cc(N2CCN(Cc3ccccc3)CC2)n2nc(C)c(-c3ccccc3)c2n1	-3.83% (inactive)

SMILES	inhibition
CCN1CCN(c2cc(C(C)C)nc3c(-c4ccccc4)c(C)nn23)CC1	11.2% (inactive)
Cc1nn2c(N3CCN(C(=O)c4ccco4)CC3)cc(C(C)(C)C)nc2c1-c1ccccc1	32.7% (inactive)
Cc1nn2c(N3CCN(C4CCCC4)CC3)cc(C(C)(C)C)nc2c1-c1ccccc1	8.34% (inactive)
O=C(CCc1ccccc1)NC1CCSC1=O (stereo not drawn)	-9.93% (inactive)
NC1=NC[C@H](c2ccccc2)N1CCCCC1CCCCC1	52.1% (inactive)
CCCCN1C(N)=NC[C@@H]1Cc1ccc(O)cc1	-2.68% (inactive)
NC1=NC[C@H](Cc2ccc(O)cc2)N1CC1CCCCC1	-3.49% (inactive)
FC(F)(F)c1cc(CCN2C(=S)NC[C@@H]2CC2CCCCC2)cc(C(F)(F)F)c1	-1.6% (inactive)
NC1=NC[C@@H](Cc2ccc(O)cc2)N1CCc1cc(C(F)(F)F)cc(C(F)(F)F)c1	11.5% (inactive)
NC1=NC[C@H](Cc2ccccc2)N1CC1CCCCC1	-8.5% (inactive)
NC1=NC[C@@H](Cc2ccc(O)cc2)N1CC1CCCCC1	-0.61% (inactive)
NC1=NC[C@@H](Cc2ccc(O)cc2)N1CCC12CC3CC(CC(C3)C1)C2	20.2% (inactive)
COC(=O)c1ccc(COc2ccccc2/C=C(\C#N)C(=O)NC(C)C)cc1	4.92% (inactive)
COc1ccc(-n2c(O)c(C(C)=NCc3ccco3)c(=O)[nH]c2=O)cc1	2.3% (inactive)
CCOC(=O)C1=C(CSc2nc(-c3ccccc3)ccc2C#N)OC(N)=C(C#N)C1c1ccccc1 (stereo not drawn)	-11.5% (inactive)
CCn1c(CCc2nc3ccccc3[nH]2)n[nH]c1=S	-3.65% (inactive)
COc1ccccc1NC(=O)N1CCN(c2ccnc3cc(Cl)ccc23)CC1	9.81% (inactive)
CC(=O)N1CCN(c2ccnc3cc(Cl)ccc23)CC1	-0.19% (inactive)
Cc1cccc(Cl)c1NC(=O)N1CCN(c2ccnc3cc(Cl)ccc23)CC1	0.44% (inactive)
Cc1ccc(F)cc1NC(=O)N1CCN(c2ccnc3cc(Cl)ccc23)CC1	25.6% (inactive)
O=C(N/N=C/c1ccc2c(c1)OCO2)c1cc(-c2ccccc2)nc2ccccc12	9.28% (inactive)
